# From PMC7862700, “An all-to-all approach to the identification of sequence-specific readers for epigenetic DNA modifications on cytosine”
# Assays:
# Assay in all cases: DAPPL (digital affinity profiling via proximity ligation, sequencing); 10 mM Tris-HCl pH 7.5, 50 mM NaCl, 1 mM DTT, 4% glycerol, room temperature, 30 min; GST-TFs on glutathione beads, 16-mer random dsDNA library, 0.1% formaldehyde crosslink after washing; high values mean tight binding
# [1] = target: T1, FLI1 (Homo sapiens, UniProt Q01543 1-452); conditions: protein: recombinant; tags: N-terminal GST; dsDNA, one strand shown
# T1 sequence: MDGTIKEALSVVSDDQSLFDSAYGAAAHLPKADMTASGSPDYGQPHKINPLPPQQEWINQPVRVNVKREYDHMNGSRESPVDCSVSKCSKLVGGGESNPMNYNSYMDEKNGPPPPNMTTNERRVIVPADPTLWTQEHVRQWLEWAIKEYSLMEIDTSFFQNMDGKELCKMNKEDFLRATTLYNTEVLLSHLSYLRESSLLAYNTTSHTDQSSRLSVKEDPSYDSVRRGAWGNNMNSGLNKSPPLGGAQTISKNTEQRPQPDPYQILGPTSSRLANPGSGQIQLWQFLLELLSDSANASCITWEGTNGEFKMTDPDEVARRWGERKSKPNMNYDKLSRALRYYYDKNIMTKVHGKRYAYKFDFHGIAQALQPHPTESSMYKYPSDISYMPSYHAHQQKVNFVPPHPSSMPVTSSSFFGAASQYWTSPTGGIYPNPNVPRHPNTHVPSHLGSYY
# Method in brief: (§1)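 Pools were built from human transcription factors expressed in yeast as GST fusions, captured on glutathione beads and DNA-barcoded, along with a tag-only sample. Incubation with 200 nmole of a 16-mer random double-stranded DNA library lasted 30 min at room temperature in Tris/NaCl/DTT/glycerol buffer, and was followed by washing, 0.1% formaldehyde crosslinking, proximity ligation, PCR amplification and Illumina NextSeq500 sequencing. Binding signal is the quotient of each hexamer's read frequency for a factor and its frequency for the tag-only sample.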
# [2] = target: T2, ELK1 (Homo sapiens, UniProt P19419 1-428); conditions: protein: recombinant; tags: N-terminal GST; dsDNA, one strand shown
# T2 sequence: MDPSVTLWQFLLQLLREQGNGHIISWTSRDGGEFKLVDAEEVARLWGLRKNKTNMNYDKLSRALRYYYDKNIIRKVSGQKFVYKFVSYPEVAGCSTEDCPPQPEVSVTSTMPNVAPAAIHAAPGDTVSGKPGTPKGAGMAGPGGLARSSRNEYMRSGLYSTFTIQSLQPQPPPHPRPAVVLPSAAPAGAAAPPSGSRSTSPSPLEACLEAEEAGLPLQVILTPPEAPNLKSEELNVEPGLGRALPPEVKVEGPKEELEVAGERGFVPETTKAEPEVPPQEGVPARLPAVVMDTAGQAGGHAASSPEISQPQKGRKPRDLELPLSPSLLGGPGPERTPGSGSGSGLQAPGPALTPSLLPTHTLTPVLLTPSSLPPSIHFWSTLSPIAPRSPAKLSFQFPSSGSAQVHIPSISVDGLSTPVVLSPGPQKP
# Method in brief: as §1
# [3] = target: T3, GABPA (Homo sapiens, UniProt Q06546 1-454); conditions: protein: recombinant; tags: N-terminal GST; dsDNA, one strand shown
# T3 sequence: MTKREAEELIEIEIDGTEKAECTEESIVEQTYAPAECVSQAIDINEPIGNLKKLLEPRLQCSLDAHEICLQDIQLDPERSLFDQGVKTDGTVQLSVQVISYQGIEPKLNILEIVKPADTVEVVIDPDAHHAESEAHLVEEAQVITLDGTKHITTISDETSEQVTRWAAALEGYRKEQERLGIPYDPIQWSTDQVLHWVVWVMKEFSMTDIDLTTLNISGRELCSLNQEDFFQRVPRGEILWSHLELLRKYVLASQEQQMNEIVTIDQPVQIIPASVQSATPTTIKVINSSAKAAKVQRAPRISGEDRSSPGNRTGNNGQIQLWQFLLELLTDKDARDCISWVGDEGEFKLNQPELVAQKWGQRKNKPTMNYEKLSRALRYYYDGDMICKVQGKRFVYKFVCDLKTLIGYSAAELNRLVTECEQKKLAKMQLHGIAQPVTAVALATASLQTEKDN
# Method in brief: as §1
# [4] = target: T4, ERG (Homo sapiens, UniProt P11308 1-479); conditions: protein: recombinant; tags: N-terminal GST; dsDNA, one strand shown
# T4 sequence: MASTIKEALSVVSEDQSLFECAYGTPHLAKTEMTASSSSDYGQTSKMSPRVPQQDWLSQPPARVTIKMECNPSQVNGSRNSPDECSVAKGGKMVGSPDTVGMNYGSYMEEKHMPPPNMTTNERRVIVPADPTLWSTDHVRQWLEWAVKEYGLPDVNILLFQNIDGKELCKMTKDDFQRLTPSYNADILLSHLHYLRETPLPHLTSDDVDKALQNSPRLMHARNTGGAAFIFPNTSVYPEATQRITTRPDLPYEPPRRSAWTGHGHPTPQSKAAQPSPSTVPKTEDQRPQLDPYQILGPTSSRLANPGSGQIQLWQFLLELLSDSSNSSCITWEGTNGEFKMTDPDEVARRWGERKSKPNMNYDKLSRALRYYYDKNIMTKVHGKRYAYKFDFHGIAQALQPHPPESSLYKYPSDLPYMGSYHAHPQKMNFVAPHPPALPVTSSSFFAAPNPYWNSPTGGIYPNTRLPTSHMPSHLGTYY
# Method in brief: as §1
# [5] = target: ELF1 (Homo sapiens, UniProt P32519 1-619); conditions: protein: recombinant; tags: N-terminal GST; dsDNA, one strand shown
# Method in brief: as §1
# [6] = target: T5, EHF (Homo sapiens, UniProt Q9NZC4 1-300); conditions: protein: recombinant; tags: N-terminal GST; dsDNA, one strand shown
# T5 sequence: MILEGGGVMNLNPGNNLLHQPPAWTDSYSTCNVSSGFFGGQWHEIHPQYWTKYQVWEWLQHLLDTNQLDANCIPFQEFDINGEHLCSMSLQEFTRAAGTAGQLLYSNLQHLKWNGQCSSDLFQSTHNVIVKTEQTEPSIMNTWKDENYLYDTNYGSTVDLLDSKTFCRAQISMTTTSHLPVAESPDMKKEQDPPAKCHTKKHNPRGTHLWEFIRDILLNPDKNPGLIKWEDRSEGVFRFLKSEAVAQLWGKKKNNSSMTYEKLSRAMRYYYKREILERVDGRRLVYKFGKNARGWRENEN
# Method in brief: as §1
# [7] = target: SPI1 (Homo sapiens, UniProt P17947 1-270); conditions: protein: recombinant; tags: N-terminal GST; dsDNA, one strand shown
# Method in brief: as §1
# [8] = target: SPIB (Homo sapiens, UniProt Q01892 1-262); conditions: protein: recombinant; tags: N-terminal GST; dsDNA, one strand shown
# Method in brief: as §1
# [9] = target: T6, ELK3 (Homo sapiens, UniProt P41970 1-407); conditions: protein: recombinant; tags: N-terminal GST; dsDNA, one strand shown
# T6 sequence: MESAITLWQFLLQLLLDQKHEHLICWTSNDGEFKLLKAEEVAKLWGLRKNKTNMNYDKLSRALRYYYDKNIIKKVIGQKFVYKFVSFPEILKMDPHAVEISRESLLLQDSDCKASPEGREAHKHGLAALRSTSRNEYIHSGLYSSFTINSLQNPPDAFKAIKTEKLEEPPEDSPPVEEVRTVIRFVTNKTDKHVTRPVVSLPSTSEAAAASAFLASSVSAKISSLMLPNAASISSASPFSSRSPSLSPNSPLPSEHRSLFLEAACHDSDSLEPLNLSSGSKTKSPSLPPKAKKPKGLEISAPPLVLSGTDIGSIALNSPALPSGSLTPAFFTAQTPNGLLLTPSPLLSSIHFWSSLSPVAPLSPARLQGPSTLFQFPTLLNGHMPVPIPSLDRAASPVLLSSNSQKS
# Method in brief: as §1
# [10] = target: T7, FEV (Homo sapiens, UniProt Q99581 1-238); conditions: protein: recombinant; tags: N-terminal GST; dsDNA, one strand shown
# T7 sequence: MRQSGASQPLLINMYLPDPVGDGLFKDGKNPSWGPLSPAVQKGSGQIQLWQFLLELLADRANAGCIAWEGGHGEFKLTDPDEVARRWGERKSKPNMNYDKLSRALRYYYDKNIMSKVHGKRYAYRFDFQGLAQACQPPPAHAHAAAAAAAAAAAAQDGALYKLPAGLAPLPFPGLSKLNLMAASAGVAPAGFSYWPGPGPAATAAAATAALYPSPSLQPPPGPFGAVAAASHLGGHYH
# Method in brief: as §1
# [11] = target: ETV5 (Homo sapiens, UniProt P41161 1-510); conditions: protein: recombinant; tags: N-terminal GST; dsDNA, one strand shown
# Method in brief: as §1
# [12] = target: HSF1 (Homo sapiens, UniProt Q00613 1-529); conditions: protein: recombinant; tags: N-terminal GST; chain copies: 3; dsDNA, one strand shown
# Method in brief: as §1
# [13] = target: T8, SPIC (Homo sapiens, UniProt Q8N5J4 1-248); conditions: protein: recombinant; tags: N-terminal GST; dsDNA, one strand shown
# T8 sequence: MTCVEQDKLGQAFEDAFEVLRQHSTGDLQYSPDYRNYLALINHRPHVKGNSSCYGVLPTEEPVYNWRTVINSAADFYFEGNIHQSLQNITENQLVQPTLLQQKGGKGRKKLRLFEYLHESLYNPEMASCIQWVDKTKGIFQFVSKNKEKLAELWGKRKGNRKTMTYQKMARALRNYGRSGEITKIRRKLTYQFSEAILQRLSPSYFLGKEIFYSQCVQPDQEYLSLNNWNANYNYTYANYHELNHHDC
# Method in brief: as §1
# [14] = target: ELF4 (Homo sapiens, UniProt Q99607 1-663); conditions: protein: recombinant; tags: N-terminal GST; dsDNA, one strand shown
# Method in brief: as §1
# [15] = target: T9, ELK4 (Homo sapiens, UniProt P28324-2 1-405); conditions: protein: recombinant; tags: N-terminal GST; dsDNA, one strand shown
# T9 sequence: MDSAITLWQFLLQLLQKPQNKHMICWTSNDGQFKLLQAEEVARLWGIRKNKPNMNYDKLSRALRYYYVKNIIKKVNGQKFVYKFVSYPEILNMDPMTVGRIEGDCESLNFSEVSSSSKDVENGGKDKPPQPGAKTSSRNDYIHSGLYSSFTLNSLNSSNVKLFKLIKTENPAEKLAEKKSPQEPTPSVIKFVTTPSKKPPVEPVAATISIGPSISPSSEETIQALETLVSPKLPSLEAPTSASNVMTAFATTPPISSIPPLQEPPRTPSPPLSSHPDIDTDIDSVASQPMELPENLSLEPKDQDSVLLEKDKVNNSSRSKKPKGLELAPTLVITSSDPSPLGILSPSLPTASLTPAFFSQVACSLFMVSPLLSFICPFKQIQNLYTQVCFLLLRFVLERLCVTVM
# Method in brief: as §1
# [16] = target: T10, ETV2 (Homo sapiens, UniProt O00321 1-342); conditions: protein: recombinant; tags: N-terminal GST; dsDNA, one strand shown
# T10 sequence: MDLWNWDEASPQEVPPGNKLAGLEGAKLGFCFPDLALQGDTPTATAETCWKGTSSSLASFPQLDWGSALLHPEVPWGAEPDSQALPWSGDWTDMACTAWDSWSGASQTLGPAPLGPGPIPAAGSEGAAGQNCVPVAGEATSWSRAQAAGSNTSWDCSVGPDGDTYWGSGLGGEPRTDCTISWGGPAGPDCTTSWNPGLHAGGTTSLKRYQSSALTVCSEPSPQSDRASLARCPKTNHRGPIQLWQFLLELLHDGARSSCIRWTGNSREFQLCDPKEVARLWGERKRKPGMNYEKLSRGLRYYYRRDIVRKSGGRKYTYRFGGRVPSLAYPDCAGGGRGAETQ
# Method in brief: as §1
# [17] = target: T11, ELF3 (Homo sapiens, UniProt P78545 1-371); conditions: protein: recombinant; tags: N-terminal GST; dsDNA, one strand shown
# T11 sequence: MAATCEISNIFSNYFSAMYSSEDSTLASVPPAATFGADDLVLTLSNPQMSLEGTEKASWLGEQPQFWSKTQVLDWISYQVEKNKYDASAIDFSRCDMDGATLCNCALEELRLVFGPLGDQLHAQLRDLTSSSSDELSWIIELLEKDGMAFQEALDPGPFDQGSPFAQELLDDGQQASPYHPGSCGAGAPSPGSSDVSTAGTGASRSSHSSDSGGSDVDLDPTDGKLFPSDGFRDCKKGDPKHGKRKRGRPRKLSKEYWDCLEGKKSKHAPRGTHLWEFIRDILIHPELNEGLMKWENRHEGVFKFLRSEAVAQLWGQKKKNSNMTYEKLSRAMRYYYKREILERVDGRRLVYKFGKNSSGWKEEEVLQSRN
# Method in brief: as §1
# [18] = target: CRX (Homo sapiens, UniProt O43186 1-299); conditions: protein: recombinant; tags: N-terminal GST; dsDNA, one strand shown
# Method in brief: as §1
# [19] = target: ETV1 (Homo sapiens, UniProt P50549 1-477); conditions: protein: recombinant; tags: N-terminal GST; dsDNA, one strand shown
# Method in brief: as §1
# Sequence of CRX (O43186 whole entry): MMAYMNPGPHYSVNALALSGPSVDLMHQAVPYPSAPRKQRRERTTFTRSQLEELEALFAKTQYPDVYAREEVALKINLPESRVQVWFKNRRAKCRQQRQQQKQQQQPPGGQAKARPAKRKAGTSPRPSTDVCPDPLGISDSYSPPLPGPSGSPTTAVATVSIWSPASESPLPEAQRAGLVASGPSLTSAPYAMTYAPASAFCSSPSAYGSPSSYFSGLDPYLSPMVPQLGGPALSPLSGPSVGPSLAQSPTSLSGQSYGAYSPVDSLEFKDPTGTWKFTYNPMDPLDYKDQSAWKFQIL
# Sequence of ETV5 (P41161 whole entry): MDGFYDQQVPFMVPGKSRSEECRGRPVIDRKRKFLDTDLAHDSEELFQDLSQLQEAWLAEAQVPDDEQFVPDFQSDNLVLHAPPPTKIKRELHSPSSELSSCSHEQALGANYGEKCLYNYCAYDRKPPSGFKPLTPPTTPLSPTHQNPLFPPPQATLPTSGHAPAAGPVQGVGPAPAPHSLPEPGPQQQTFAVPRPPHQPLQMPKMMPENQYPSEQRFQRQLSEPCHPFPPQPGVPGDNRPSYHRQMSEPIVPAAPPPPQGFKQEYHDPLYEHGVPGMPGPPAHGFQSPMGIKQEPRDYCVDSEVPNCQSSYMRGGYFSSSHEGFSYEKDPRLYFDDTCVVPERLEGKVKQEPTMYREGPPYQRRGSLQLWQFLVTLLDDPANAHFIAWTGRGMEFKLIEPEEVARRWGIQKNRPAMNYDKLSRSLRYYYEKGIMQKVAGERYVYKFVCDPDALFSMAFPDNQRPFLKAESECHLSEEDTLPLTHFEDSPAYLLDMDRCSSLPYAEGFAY
# Sequence of SPIB (Q01892 whole entry): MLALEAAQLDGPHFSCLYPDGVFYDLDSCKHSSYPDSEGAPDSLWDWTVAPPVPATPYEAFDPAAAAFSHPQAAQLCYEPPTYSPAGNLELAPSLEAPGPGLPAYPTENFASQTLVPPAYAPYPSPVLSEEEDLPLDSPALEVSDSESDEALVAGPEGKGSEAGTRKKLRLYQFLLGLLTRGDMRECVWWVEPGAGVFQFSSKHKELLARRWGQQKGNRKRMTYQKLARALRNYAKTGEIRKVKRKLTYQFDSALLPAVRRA
# Sequence of ELF1 (P32519 whole entry): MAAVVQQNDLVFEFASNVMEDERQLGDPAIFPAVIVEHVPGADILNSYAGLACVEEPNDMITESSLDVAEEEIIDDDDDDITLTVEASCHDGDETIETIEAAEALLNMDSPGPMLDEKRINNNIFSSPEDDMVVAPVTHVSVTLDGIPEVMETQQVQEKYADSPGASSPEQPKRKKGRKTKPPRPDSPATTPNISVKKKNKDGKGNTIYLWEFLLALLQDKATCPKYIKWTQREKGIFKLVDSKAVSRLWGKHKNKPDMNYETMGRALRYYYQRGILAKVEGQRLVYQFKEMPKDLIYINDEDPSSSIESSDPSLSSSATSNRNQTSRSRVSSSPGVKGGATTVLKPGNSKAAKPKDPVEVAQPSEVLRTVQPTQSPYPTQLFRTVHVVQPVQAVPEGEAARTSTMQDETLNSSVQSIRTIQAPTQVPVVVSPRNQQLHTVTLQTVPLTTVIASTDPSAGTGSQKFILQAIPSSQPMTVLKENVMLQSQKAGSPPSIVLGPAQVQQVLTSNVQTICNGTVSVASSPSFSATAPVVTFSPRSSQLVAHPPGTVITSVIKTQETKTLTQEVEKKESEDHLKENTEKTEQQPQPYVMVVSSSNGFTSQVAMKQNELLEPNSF
# Sequence of ELF4 (Q99607 whole entry): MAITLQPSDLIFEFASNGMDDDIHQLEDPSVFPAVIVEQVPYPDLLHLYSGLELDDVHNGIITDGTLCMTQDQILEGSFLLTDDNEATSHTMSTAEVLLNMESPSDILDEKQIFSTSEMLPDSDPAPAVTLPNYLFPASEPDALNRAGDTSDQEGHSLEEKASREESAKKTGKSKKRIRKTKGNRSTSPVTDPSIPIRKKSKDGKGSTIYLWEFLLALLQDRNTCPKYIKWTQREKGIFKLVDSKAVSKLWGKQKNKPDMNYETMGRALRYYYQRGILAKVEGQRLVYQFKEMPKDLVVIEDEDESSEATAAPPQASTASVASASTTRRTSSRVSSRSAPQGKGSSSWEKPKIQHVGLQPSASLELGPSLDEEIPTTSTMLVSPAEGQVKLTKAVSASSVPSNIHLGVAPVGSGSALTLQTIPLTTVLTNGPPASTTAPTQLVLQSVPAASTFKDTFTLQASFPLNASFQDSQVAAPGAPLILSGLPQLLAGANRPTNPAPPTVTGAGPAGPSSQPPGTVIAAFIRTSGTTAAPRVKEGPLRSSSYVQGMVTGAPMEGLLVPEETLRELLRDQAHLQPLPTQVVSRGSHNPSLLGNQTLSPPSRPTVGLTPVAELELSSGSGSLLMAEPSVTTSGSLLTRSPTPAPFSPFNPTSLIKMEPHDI
# Sequence of ETV1 (P50549 whole entry): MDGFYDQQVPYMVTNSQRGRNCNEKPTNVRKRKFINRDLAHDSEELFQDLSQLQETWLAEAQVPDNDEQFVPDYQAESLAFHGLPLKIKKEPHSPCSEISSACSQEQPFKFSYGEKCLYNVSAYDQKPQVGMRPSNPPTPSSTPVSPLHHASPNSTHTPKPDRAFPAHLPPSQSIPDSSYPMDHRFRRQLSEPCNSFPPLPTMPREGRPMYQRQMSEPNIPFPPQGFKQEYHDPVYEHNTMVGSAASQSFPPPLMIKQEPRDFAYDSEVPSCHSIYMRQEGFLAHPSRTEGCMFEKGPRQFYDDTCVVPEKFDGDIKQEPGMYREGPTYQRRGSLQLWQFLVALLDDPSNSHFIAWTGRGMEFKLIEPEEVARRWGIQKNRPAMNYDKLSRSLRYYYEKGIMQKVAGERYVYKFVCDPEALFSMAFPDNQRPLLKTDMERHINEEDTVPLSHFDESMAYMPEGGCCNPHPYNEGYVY
# Sequence of HSF1 (Q00613 whole entry): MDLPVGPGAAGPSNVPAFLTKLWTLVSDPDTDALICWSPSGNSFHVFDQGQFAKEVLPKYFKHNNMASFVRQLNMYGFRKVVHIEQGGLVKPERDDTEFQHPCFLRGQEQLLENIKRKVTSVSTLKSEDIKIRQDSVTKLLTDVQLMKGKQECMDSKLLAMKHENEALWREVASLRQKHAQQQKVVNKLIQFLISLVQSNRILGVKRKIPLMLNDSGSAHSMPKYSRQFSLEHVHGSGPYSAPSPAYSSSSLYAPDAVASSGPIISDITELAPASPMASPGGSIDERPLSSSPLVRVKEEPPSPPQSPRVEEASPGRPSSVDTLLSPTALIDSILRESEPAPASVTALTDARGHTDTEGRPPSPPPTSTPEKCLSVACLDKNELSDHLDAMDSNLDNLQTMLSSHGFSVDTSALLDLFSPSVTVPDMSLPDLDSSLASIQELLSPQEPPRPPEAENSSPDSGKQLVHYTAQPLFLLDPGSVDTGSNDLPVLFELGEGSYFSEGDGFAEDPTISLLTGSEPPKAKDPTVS
sequence,measurement,setting,value
TCCTCT,binding signal,[1],"1.58 fold enrichment (6-mer frequency, TF over GST control)"
same,binding signal,[2],"1.57 fold enrichment (6-mer frequency, TF over GST control)"
same,binding signal,[3],"1.57 fold enrichment (6-mer frequency, TF over GST control)"
same,binding signal,[4],"1.7 fold enrichment (6-mer frequency, TF over GST control)"
same,binding signal,[5],"1.64 fold enrichment (6-mer frequency, TF over GST control)"
same,binding signal,[6],"1.7 fold enrichment (6-mer frequency, TF over GST control)"
same,binding signal,[7],"2.95 fold enrichment (6-mer frequency, TF over GST control)"
same,binding signal,[8],"1.72 fold enrichment (6-mer frequency, TF over GST control)"
same,binding signal,[9],"1.6 fold enrichment (6-mer frequency, TF over GST control)"
same,binding signal,[10],"1.63 fold enrichment (6-mer frequency, TF over GST control)"
same,binding signal,[11],"1.64 fold enrichment (6-mer frequency, TF over GST control)"
same,binding signal,[12],"1.51 fold enrichment (6-mer frequency, TF over GST control)"
same,binding signal,[13],"1.67 fold enrichment (6-mer frequency, TF over GST control)"
same,binding signal,[14],"1.69 fold enrichment (6-mer frequency, TF over GST control)"
same,binding signal,[15],"1.53 fold enrichment (6-mer frequency, TF over GST control)"
same,binding signal,[16],"1.68 fold enrichment (6-mer frequency, TF over GST control)"
same,binding signal,[17],"1.66 fold enrichment (6-mer frequency, TF over GST control)"
same,binding signal,[18],"1.79 fold enrichment (6-mer frequency, TF over GST control)"
same,binding signal,[19],"1.74 fold enrichment (6-mer frequency, TF over GST control)"
